Laboratory results from PubChem BioAssay (NCI).
The panel holds about 83,000 compounds, 20% with a hit somewhere; the sample as a whole holds those more often.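 Cell lines were cultured in 96-well plates, exposed to a single compound concentration, and assessed for percent growth 48 hours later.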 Values without a mark were called inactive. Calls of active or inactive are those of the source. How the source made its calls: active means growth percent below 10; inactive means the rest.

How the values were obtained:
Experiment in all cases: NCI-60 one-dose screen, 48 h (100 = growth as untreated, 0 = no growth, -100 = all killed)
Settings in all cases: 10 µM unless noted
SK-MEL-2 melanoma = tested on: SK-MEL-2 melanoma
EKVX NSCLC = tested on: EKVX NSCLC
SN12C renal = tested on: SN12C renal
UO-31 renal = tested on: UO-31 renal
TK-10 renal = tested on: TK-10 renal
ACHN renal = tested on: ACHN renal
CAKI-1 renal = tested on: CAKI-1 renal
A498 renal = tested on: A498 renal
CCRF-CEM leukemia = tested on: CCRF-CEM leukemia
MOLT-4 leukemia = tested on: MOLT-4 leukemia
SR leukemia = tested on: SR leukemia
RPMI-8226 leukemia = tested on: RPMI-8226 leukemia
OVCAR-8 ovarian = tested on: OVCAR-8 ovarian
OVCAR-5 ovarian = tested on: OVCAR-5 ovarian
OVCAR-4 ovarian = tested on: OVCAR-4 ovarian
SK-OV-3 ovarian = tested on: SK-OV-3 ovarian
IGROV1 ovarian = tested on: IGROV1 ovarian
HS 578T breast = tested on: HS 578T breast
NCI/ADR-RES ovarian = tested on: NCI/ADR-RES ovarian
OVCAR-3 ovarian = tested on: OVCAR-3 ovarian

SMILES	growth (SK-MEL-2 melanoma)	growth (EKVX NSCLC)	growth (SN12C renal)	growth (UO-31 renal)	growth (TK-10 renal)	growth (ACHN renal)	growth (CAKI-1 renal)	growth (A498 renal)	growth (CCRF-CEM leukemia)	growth (MOLT-4 leukemia)	growth (SR leukemia)	growth (RPMI-8226 leukemia)	growth (OVCAR-8 ovarian)	growth (OVCAR-5 ovarian)	growth (OVCAR-4 ovarian)	growth (SK-OV-3 ovarian)	growth (IGROV1 ovarian)	growth (HS 578T breast)	growth (NCI/ADR-RES ovarian)	growth (OVCAR-3 ovarian)
O=C(N/N=C\c1ccc([N+](=O)[O-])cc1)c1ccc2nc(-c3ccc(Br)cc3)[nH]c2c1	51.9%	45.4%	16.9%	41.6%	64.6%	34.1%	34.8%	21.4%	10.6%	5.71% (active)	-3.17% (active)	6.03% (active)	13.5%	44.8%	21.3%	45%	18%	23.2%	71.4%	
O=C(CCCCCCN1CC(=O)N2[C@@H](c3ccc(Cl)s3)c3[nH]c4ccccc4c3C[C@H]2C1=O)NO	59.9%	49.1%	72.7%	57.8%	43.4%	66.8%	48.8%	72.8%	16.7%	11.2%	14.7%	17%	38.5%	39.3%	64.6%	78.7%	-20.6% (active)	65.5%	98.5%	
CCOC(=O)c1ccccc1NC1=C(Cl)C(=O)c2nc(C)ccc2C1=O	112%	95.1%	88.2%	91.9%	147%	101%	98.6%	87.4%	84.3%	84.8%	102%	99.3%	100%	101%	83.6%		91.4%	99%	93.9%	90.6%
Clc1ccc2[nH]cc(-c3cncn3CCc3ccc4c(c3)OCO4)c2c1	86.4%	48%	77%	51.9%	96.9%	78.4%	35.6%	56.3%	64.2%	60.4%	62.1%	42.5%	76%	76.2%	33%		76.8%	69.7%	78.6%	67.6%
O=c1oc2ccc(-c3ccc(F)cc3F)cc2c(=O)n1-c1ccc(Br)cc1F	41%	73.5%	46.2%	84.5%	64.8%	80.5%	61.9%	37.4%	56.3%	57.8%	85.1%	31.6%	69.5%	108%	78.7%	63.9%	58.3%	47.2%	75.3%	
c1ccc(-c2cn3c(-c4c[nH]c5ccccc45)csc3n2)cc1	77.4%	72%	53.6%	73%	148%	91.8%	77.9%	79.3%	53%	66.9%	61.7%	31.2%	65.5%	87.8%	61.9%	87.3%	62.2%	68.9%	91.8%	
C/C(=N\NC(N)=S)c1nnn(-c2ccc([N+](=O)[O-])cc2)c1C	110%	62.4%	94.5%	70.5%	98.7%	97%	90.8%	94%	101%	105%	110%	103%	98.6%	98.7%	108%	104%	100%	96.3%	98.8%	
O=C(/C=C/Nc1ccc(S(=O)(=O)Nc2ncccn2)cc1)c1ccc(N=Cc2c(O)[nH]c3ccccc23)cc1	118%	103%	98.3%	92.4%	112%	106%	94.4%	98.5%	104%	109%	82.1%	86.4%	101%	115%	106%		118%	105%	110%	137%
O=C(NCCNc1cc(-c2cn(-c3ccccc3)nc2-c2cccc(O)c2)ccn1)Nc1cc(C(F)(F)F)cc(C(F)(F)F)c1	93.7%	90.6%	95.5%	77.1%	94.4%	96.9%	88.9%	76.6%	101%	84.9%	81.3%	94.7%	98.5%	97.3%	91.6%	104%	82.2%	93.9%	91.9%	
N#C/C(=C\c1ccc(-c2ccc(Cl)cc2)o1)C(=O)Nc1ncc(Cc2ccc(Br)cc2)s1	83.1%	19.6%	-29.9% (active)	52.9%	-35.6% (active)	-34.6% (active)	-7.28% (active)	-25.5% (active)	34.8%	55.8%	16.8%	64.1%	6.49% (active)	42.4%	-26.7% (active)	70.3%	7.06% (active)	-2.91% (active)	8.56% (active)	
CCOC(=O)c1c(N)c(C#N)cn1Cc1ccc(Cl)cc1Cl	94.2%	81.8%	81.2%	59.9%	69.8%	87.4%	62.4%	73.5%	84.6%	65.1%	26.2%	83%	94.4%	85.5%	79.3%	101%	63.3%	73.4%	61.5%	
COc1ccccc1/C=C/C(=O)c1nnn(-c2ccc(F)cc2)c1C	93.2%	69.3%	68.5%	38.1%	110%	46.1%	38.5%	66.8%	14%	45%	13.2%	20.9%	44.9%	89.5%	59.2%	95.8%	45.6%	78.3%	34.3%	
NC(=S)n1c(=O)n(-c2cccc(C(F)(F)F)c2)c(=O)c2cc(-c3ccc(F)cc3F)ccc21	-29.1% (active)	5.19% (active)	-3.03% (active)	6.1% (active)	7.56% (active)	-0.456% (active)	-13.5% (active)	-18.8% (active)	18%	0.58% (active)	5.69% (active)	-20.8% (active)	10.9%	9.62% (active)	29.9%	-2.63% (active)	21.2%	-2.09% (active)	4.95% (active)	
O=C(Nc1ccc(Cl)c(C(F)(F)F)c1)Nc1ccc2c(ccn2C(=O)c2cccc(F)c2)c1	45.3%	30%	42.9%	35.6%	45.9%	17.7%	29.1%	70.3%	15.8%	10.9%	27.5%	-6.63% (active)	34.1%	67.3%	7.18% (active)		25%	52.4%	30.8%	9.54% (active)
COc1ccc(/C(=N\NC(N)=S)c2ccc(Cl)cc2)cc1OC	-23.8% (active)	50.8%	29%	34.5%	83.3%	42.3%	31.2%	-4.86% (active)	25.6%	29.5%	29.3%	45.6%	37.8%	51.2%	60.6%	18.3%	30.3%	3.4% (active)	7.07% (active)	
C#C[C@]1(O)CC[C@H]2[C@@H]3CC=C4c5sc(Nc6cc(Cl)ccc6OC)nc5CC[C@]4(C)[C@H]3CC[C@@]21C	1.15% (active)	22.3%	53.7%	16.1%	48.4%	32.1%	-4.8% (active)	-2.08% (active)	8.93% (active)	1.34% (active)	3.9% (active)	-35.1% (active)	52.5%	67.5%	52.5%		43.5%	-7.86% (active)	56.4%	25.3%
